Source: PubChem BioAssay (Tox21)
Several values for one entry are separate records, joined by “and”; a condition that tells them apart may be missing. Equal values may be shown once. Inconclusive results are not listed. Entries that show only a call come without a potency. Activity calls are given as the source filed them. Calls follow the shape of the dose curve; as a rule, active = well fitted curve in the direction sought with a large enough effect in the repeat runs; inconclusive = weak or mixed curves; inactive = no such curve, though single readings can be large; an effect the other way counts as inactive or inconclusive.

Columns and labels:
[1] = biological target: Voltage-gated inwardly rectifying potassium channel KCNH2 (Homo sapiens) (UniProt Q12809); assay: Human Ether-a-go-go-Related Gene (hERG) channel small molecule antagonists: fluorescence cell-based qHTS assay (AID 1671200)
Method in brief: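 Thallium served as the potassium surrogate; its influx into dye-loaded U2OS cells carrying the channel was measured by fluorescence over 2 min.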

[2] = biological target: Cytochrome P450 3A4 (Homo sapiens) (UniProt P08684); assay: Cytochrome P450 Family 3 Subfamily A Member 4 (CYP3A4) small molecule antagonists: luciferase reporter qHTS assay (AID 1671201)
Method in brief: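 Relative luminescence units after 20 min with luciferin detection reagent served as read-out. Beforehand, CYP3A4 turned over a proluciferin substrate for 1 h at room temperature with NADPH regeneration, following 10 min compound preincubation.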
Also: nearly all actives have a fitted effect of over 50% in size.
Potency is read from the fitted curve at half-maximal effect.

Chain of Voltage-gated inwardly rectifying potassium channel KCNH2 (Homo sapiens) (Q12809 whole entry, looked up): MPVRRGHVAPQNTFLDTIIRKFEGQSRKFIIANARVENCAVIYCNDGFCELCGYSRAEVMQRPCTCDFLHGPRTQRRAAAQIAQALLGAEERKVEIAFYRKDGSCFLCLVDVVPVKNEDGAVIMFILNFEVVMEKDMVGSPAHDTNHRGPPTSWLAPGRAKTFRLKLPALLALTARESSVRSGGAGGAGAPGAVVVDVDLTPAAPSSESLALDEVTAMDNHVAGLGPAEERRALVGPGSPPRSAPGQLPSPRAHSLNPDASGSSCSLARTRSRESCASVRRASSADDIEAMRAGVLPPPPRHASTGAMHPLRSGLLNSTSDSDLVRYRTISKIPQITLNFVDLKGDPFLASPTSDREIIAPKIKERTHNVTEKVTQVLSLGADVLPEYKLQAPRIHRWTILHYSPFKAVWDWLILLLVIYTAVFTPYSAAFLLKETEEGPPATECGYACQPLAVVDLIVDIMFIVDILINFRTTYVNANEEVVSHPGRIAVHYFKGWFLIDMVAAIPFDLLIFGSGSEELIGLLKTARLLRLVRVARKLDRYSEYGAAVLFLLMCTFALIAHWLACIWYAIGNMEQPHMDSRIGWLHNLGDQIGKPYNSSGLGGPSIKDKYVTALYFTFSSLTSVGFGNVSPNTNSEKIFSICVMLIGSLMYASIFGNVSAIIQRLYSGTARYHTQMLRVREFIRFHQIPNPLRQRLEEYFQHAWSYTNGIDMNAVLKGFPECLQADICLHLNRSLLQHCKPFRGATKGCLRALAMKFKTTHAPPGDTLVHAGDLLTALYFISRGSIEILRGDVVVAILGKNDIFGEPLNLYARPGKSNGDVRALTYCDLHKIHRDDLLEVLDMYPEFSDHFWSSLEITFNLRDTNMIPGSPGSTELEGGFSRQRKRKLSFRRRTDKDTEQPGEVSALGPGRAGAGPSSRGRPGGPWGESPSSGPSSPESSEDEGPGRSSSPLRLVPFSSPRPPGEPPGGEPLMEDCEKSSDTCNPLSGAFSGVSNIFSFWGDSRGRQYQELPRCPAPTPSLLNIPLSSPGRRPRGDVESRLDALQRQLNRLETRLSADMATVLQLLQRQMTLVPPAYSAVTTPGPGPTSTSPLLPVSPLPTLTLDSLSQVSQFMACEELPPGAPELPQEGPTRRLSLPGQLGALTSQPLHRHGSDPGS
Chain of Cytochrome P450 3A4 (Homo sapiens) (P08684 whole entry, looked up): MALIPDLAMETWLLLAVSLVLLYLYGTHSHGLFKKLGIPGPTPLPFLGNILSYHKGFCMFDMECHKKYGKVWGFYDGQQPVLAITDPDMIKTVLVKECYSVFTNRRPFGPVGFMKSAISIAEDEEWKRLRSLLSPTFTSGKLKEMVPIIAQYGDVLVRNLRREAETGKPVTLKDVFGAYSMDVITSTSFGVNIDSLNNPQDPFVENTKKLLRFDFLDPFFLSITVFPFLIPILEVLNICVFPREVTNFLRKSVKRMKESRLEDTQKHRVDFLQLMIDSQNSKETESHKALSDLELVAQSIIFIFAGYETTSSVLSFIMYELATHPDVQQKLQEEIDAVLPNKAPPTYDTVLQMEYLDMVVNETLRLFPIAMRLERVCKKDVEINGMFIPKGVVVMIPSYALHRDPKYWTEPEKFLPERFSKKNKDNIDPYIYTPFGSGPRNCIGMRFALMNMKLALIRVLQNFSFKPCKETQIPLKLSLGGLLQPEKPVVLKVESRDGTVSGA

Structure (SMILES) | Potency [1] | Potency [2]
C[Si](C)O[Si](C)C | inactive | inactive
Cn1cccc1 | inactive | inactive
CCCCOC(=O)C(C)CC (configuration not stated) | inactive | inactive
Clc1cccnc1 | inactive | inactive
OCCCc1cccnc1 | inactive | 15.9 µM (active)
C=C(c1ccc(C(=O)O)cc1)c1cc2c(cc1C)C(C)(C)CCC2(C)C | inactive | inactive
CC1CCCCN1CCCOC(=O)c1ccc(OC2CCCCC2)cc1 (configuration not stated) | 2.68 µM (active) | inactive
CC(=O)O[C@@H]1C[C@@H]2CC[C@@]1(C)C2(C)C | inactive | inactive
COC(=O)NCCC[Si](OC)(OC)OC | inactive | 28.3 µM (active)
CCCCCCCC(=O)OCC | inactive | inactive
O=C1OC(=O)c2ccc3c4c(ccc1c24)C(=O)OC3=O | inactive | inactive
CC(C)=CC1CC(C)CCO1 (configuration not stated) | inactive | inactive
C[C@]12CC[C@H]3C(=CCc4cc(O)ccc43)[C@@H]1CCC2=O | inactive | 20 µM (active)
CCO[Si](C)(C)OCC | inactive | inactive
O=C1c2c(O)ccc([N+](=O)[O-])c2C(=O)c2c([N+](=O)[O-])ccc(O)c21 | inactive | 12.5 µM (active)
CCNc1nc(NC(C)CC)nc(OC)n1 (configuration not stated) | inactive | inactive
CCOC(=O)CN | inactive | inactive
C#CC(O)CCC (configuration not stated) | inactive | inactive
CCC1CCCCC1 | inactive | inactive
CC1(C)C(=O)N(CO)C(=O)N1CO | inactive | inactive

Structure (SMILES) | Potency [1] | Potency [2]
CCC(=O)OCCc1ccccc1 | inactive | inactive
C/C=C/c1ccc(OC)c(OC)c1 | inactive | 20 µM (active)
COc1ccc(C#N)cc1 | inactive | inactive
CC(C)(C)C1=CC(=O)C=C(C(C)(C)C)C1=O | inactive | inactive
CCCCCCCCC(C)=O | inactive | inactive
CCc1cccc(CC)c1NC(=O)C(=O)O | inactive | inactive
COc1ccccc1C=O | inactive | inactive
Clc1nc2ccccc2s1 | inactive | inactive
Cc1cccc(Br)c1 | inactive | inactive
Cc1cccc(C)n1 | inactive | inactive
O=C(Nc1ccc(Cl)c(Cl)c1)c1cc(Cl)cc(Cl)c1O | inactive | 17.8 µM (active)
CCCOc1sc(C(=O)N2CCC(c3cc(CN)ccc3F)CC2)c(C)c1Br | 5.65 µM (active) | 10.3 µM (active)
CCN=c1cc2oc3cc(NCC)c(C)cc3c(-c3ccccc3C(=O)OCC)c-2cc1C | 2.45 µM (active) and 2.19 µM (active) | 999 nM (active) and 2 µM (active)
C/C=C/CO | inactive | inactive
Nc1ncnc2c1ncn2[C@@H]1O[C@H](COP(=O)(O)O)[C@@H](O)[C@H]1O | inactive | inactive
CC(=O)C=O | inactive | inactive
CCN=C1C=CC(=C(c2ccc(N(CC)CC)cc2)c2ccc(N(CC)CC)cc2)c2ccccc21 | 0.345 µM (active) | 8.88 µM (active)
CO[Si](CCCNCCNCCN)(OC)OC | inactive | inactive
OCCC(O)CO (configuration not stated) | inactive | inactive
C=C(C)CCCC | inactive | inactive

Structure (SMILES) | Potency [1] | Potency [2]
C[C@@]12C(=O)OC(=O)[C@]1(C)C1CCC2O1 | inactive | inactive
CCc1cccc(CC)c1N(COC)C(=O)CS(=O)(=O)O | inactive | inactive
O=C(O)Cc1ccc(OCCNC[C@H](O)c2ccccc2)cc1 | inactive | inactive
COC(=O)[C@]1(C)CCC[C@@]2(C)[C@H]1CC=C1C=C(C(C)C)CC[C@@H]12 | inactive | 35.6 µM (active)
[O]=[Zr] | inactive | inactive
CC(C)(C)CC(C)(C)c1ccccc1O | – | 63.6 µM (active)
CCCCC(CC)COC(=O)c1ccc(O)cc1 (configuration not stated) | – | 70.7 µM (active)
COc1cccc(OC)c1O | inactive | inactive
CN1CN(C)CN(C)C1 | – | inactive
CCc1ccc(O)c(C(C)(C)C)c1 | – | inactive
CC(C)=C1CC[C@@H](C)CC1=O | inactive | inactive
Cc1ccc(O)cn1 | inactive | inactive
CCOB(OCC)OCC | inactive | inactive
C=CC(=O)OCCC#N | inactive | inactive
CC(C)=CCCC(C)O (configuration not stated) | inactive | inactive
CCc1ccc(C)nc1 | inactive | inactive
C=CC(=O)OCC(O)COc1ccccc1 (configuration not stated) | inactive | inactive
Oc1ccc(-c2ccccc2)c(Cl)c1 | inactive | inactive
